Screening results: PubChem BioAssay, Sanford-Burnham Center for Chemical Genomics
H9c2 protect: cardioprotection against H2O2-induced cell death, primary screen, uHTS, H9c2 cells, ATPLite luminescence; protection from H2O2 cell death, % at 20 µM; H9c2 cardiomyocytes, H2O2 injury protection, 2 h; 360,000 tested, 0.63% active; AID 588492, 2011;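 active means compounds giving at least 50% protection of heart cells from peroxide-induced death in the single-dose screen, raw or plate-pattern-corrected value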
PfGluPho inh: PfG6PD enzyme inhibitors, primary screen, biochemical, fluorescence intensity, uHTS | glucose-6-phosphate dehydrogenase-6-phosphogluconolactonase (Plasmodium falciparum 3D7) | PfGluPho enzyme, NADPH resazurin-diaphorase fluorescence | inhibition, % at 20 µM | 350,000 tested, 0.78% active | AID 504690, 2011;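 active means inhibition reaching at least a set limit at 20 µM in the primary screen, cut at about 59% in these data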
CRFR2-BP ag: agonists of CRF-BP/CRF-R2 complex, primary screen, cell-based, HEK293, calcium dye fluorescence, uHTS; CRF-binding protein / CRF receptor 2 complex (human); calcium dye fluorescence (FLIPR); percent of saturating CRF peptide response; activation, % at 13.2 µM; 350,000 tested, 0.46% active; AID 588473, 2011;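 active means activation of at least 50%, plus an integration ratio under a set limit after plate pattern correction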
FAS TE block: FAS thioesterase domain inhibitors, primary screen, biochemical, fluorescence intensity, uHTS. inhibition, % at 15 µM. AID 602261, 2012. 360,000 tested, 0.67% active. recombinant FAS-TE, OMFH fluorogenic substrate, fluorescence endpoint. Fatty acid synthase (Homo sapiens), P49327;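 active means compounds whose normalised, plate-corrected inhibition of enzyme fluorescence in the single-dose primary screen is 50% or more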
CRFBP-R2 block: antagonists of CRF-BP/CRF-R2 complex, primary screen, cell-based, HEK293, calcium dye fluorescence, uHTS; CRF-induced calcium fluorescence; inhibition, % at 11.8 µM; 350,000 tested, 0.59% active;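 active means inhibition of the ligand-induced calcium signal above about 50% at the single tested concentration, limit read from the data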
aDG glyco act: activators of alpha-DG glycosylation, primary screen, uHTS, Pro5-aDG cells, AlphaScreen. AID 624168, 2012. 360,000 tested, 0.22% active. activation, % at 10 µM. alpha-DG glycosylation AlphaScreen (IIH6); 0% Pro5, 100% B10-LARGE cell signal;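 active means activation of at least 8% versus controls, or a plate z-score of at least 8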;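 further: Pro5 are CHO cells carrying HIG-tagged alpha-DG that lacks glycosylation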
Numbers stand for hits; – = inactive; · = no result shown. This is a sample that favours compounds with a hit; in the whole collection about 3.2% have one here.

SMILES	H9c2 protect	PfGluPho inh	CRFR2-BP ag	FAS TE block	CRFBP-R2 block	aDG glyco act
C/C(=N\NC(=O)c1nnn(-c2nonc2N)c1CSc1ccc(C)cc1)c1cccs1	–	–	–	–	–	–
COc1cccc(-n2c(=O)n(Cc3ccccc3)c(=O)c3[nH]cnc32)c1C	–	–	–	–	–	–
NC(=O)c1ccccc1N=Cc1ccccn1	78.0	–	–	–	–	–
Cc1oc2c(c1C(=O)N1CCC(C)CC1)C(=O)c1ccccc1C2=O	·	–	–	·	–	·
Cc1onc(-c2ccccc2)c1C(=O)NNC(=O)c1ccccc1O	–	–	–	–	–	–
COc1ccc(C(=O)/C=C/c2ccc(N(C)C)cc2)c(OC)c1	–	–	103	–	–	–
O=C(Nc1ccccc1N1CCCCC1)C1CCN(C(=O)c2ccc(Cl)cc2)CC1	–	–	–	–	100.0	–
Cc1c(C(=O)O)cccc1-n1c(C)cc(/C=C(/C#N)C(=O)NCc2ccccc2)c1C	–	–	–	–	–	–
O=c1[nH]c2cccc(F)c2n2cccc12	51	–	–	–	–	–
Cc1ccc(C(=O)OCC(=O)Nc2ccc(Cl)cn2)s1	–	–	–	–	–	–
O=C(NCC(F)(F)F)[C@H]1O[C@@H](n2ccc(=O)[nH]c2=O)[C@H](O)[C@@H]1O	–	·	·	–	·	–
Cc1cc(C)c2cc(C)c3nnc(SCC(=O)NCc4ccc5c(c4)OCO5)n3c2c1	–	–	–	–	–	–
COc1ccc(NC(=O)COC(=O)CCc2ccccc2)c(OC)c1	–	–	–	–	–	–
CC[n+]1c(/C=C2\Sc3ccccc3N2C)ccc2cccc(C)c21	–	–	124.1	–	–	–
Cc1ccc(SCCNC(=O)/C=C/c2cccc([N+](=O)[O-])c2)cc1	–	–	–	–	–	–
CC(=O)NC(c1ccccc1)c1nc(-c2ccc(F)c(Cl)c2)cs1 (stereo unspecified)	–	·	·	–	·	–
COc1ccccc1N(C)S(=O)(=O)c1ccc(C(=O)N2CCCc3ccccc32)cc1	–	–	–	–	–	–
CCN(CC)c1ccc(/C=C(\C#N)C(=O)c2ccc(Br)cc2)cc1	–	–	300.8	–	–	–
CCc1nc2ccc(C(=O)NCCc3ccco3)cc2nc1CC	–	–	–	–	–	–
N#CCCn1c(SCC(=O)c2c[nH]c3ccccc23)nc2ccccc21	51.1	–	–	–	–	–
CCOC(=O)c1cc(=O)cc(C(=O)OCC)o1	–	–	–	–	50	–
CCN(CC)C(=O)c1ccc2c3c(cccc13)C(=O)N(CCc1ccc(OC)c(OC)c1)C2=O	71.3	–	–	–	–	–
Cc1ccc(CN2CCN(/N=C/C(Br)=C\c3ccccc3)CC2)cc1	–	–	129	–	–	–
Cc1ccc(CNC(=O)N[C@@H](Cc2ccccc2)C(=O)O)cc1	–	–	–	–	–	–
Cn1c(SCc2nn[nH]n2)nc2c1c(=O)n(Cc1ccccc1Cl)c(=O)n2C	–	–	–	–	–	–
SMILES	H9c2 protect	PfGluPho inh	CRFR2-BP ag	FAS TE block	CRFBP-R2 block	aDG glyco act
CCc1ccc(NC(=O)C(C)OC(=O)/C=C/c2ccc(O)c(OC)c2)cc1 (stereo unspecified)	–	–	91.5	–	–	–
CC1CCCCN1C(=O)CN1C(=O)c2ccccc2S1(=O)=O (stereo unspecified)	–	–	–	–	–	–
CCCCn1nnnc1C(c1cc2ccccc2o1)N(CCN(C)C)Cc1ccccc1 (stereo unspecified)	·	·	·	–	·	–
N#C/C(=C\c1ccccc1[N+](=O)[O-])C(=O)NC1CCCCC1	–	–	100	–	–	–
COc1ccc(C)cc1NC(=O)c1ccccc1NS(=O)(=O)c1ccc(Cl)s1	–	–	–	–	65.2	–
N#CCc1ccc(OC(=O)c2ccncc2)cc1	–	–	–	–	–	–
CC(=O)c1ccc(NC(=O)c2ccc3nc(-c4ccco4)c(-c4ccco4)nc3c2)cc1	–	78	–	–	–	–
CCN1CCN(Cc2c(O)ccc3c2O/C(=C\c2ccc(C)cc2)C3=O)CC1	–	–	54	–	–	–
CCc1cccc(NC(=O)CN(c2ccc(OC)cc2)S(=O)(=O)c2c(C)n[nH]c2C)c1	–	–	–	–	–	–
CSc1snnc1-c1ccccc1	–	–	–	–	–	–
CCc1ccc(CNC(=O)Cn2nc(-c3ccccc3)ccc2=O)cc1	–	–	–	–	–	–
CCNC(=S)NNC(=O)c1cccn(Cc2ccc(Cl)cc2Cl)c1=O	–	–	61	–	–	–
Fc1ccc(NC(=S)NNc2ncc(C(F)(F)F)cc2Cl)c(F)c1	–	–	55.7	–	–	–
COC(=O)/C(=C(O)\C=C\c1ccccc1[N+](=O)[O-])c1nc2ccccc2[nH]1	68.2	–	–	–	–	–
Cc1cc(F)cc(-c2cc(C(=O)NCc3ccco3)[nH]n2)c1	–	·	·	–	·	–
CC(C)c1cc(N2CCC(=O)NC2=O)cc(C(=O)O)c1O	–	–	–	–	52	–
Cc1ccc(/C=N/NC(=O)NC2CCCCC2)o1	–	–	–	–	–	–
COc1ccc(Br)cc1C(=O)NCc1cccnc1	–	–	–	–	–	–
O=C(O)C(=O)/C(=C\c1ccccc1)c1ccc2ccccc2n1	–	–	–	–	–	–
CCn1cc(C=C2C(=O)c3ccccc3C2=O)c2ccccc21	–	–	196.0	–	–	–
CC(=O)c1ccc(-c2cnc3c(NC=O)cc(-c4ccc(C(=O)NC5CC5)cc4)cn23)cc1	95.4	·	·	–	·	–
Cc1cccc([C@@H]2[C@@H]3C(=O)N(Cc4ccccc4)C(=O)[C@@H]3[C@]3(Cc4ccc(Cl)cc4)C(=O)N(c4ccc(Br)cc4)C(=O)N23)c1	–	–	–	90	–	–
O=C(NCCc1cccs1)Nc1nnc([C@H]2C[C@H](O)[C@@H](CO)O2)s1	–	·	·	–	·	–
CCOC(=O)NNC(=O)c1[nH]c2ccc(Br)cc2c1-c1ccccc1	–	–	–	–	56.6	–
O=C(O)c1ccc(-c2nc(-c3ccc(Cl)cc3)cs2)cc1	–	–	–	–	53	–
CC(/C=N\NC(=O)CN1CCN(S(=O)(=O)c2ccc(C)cc2)CC1)=C\c1ccccc1	–	–	–	–	–	–
Cc1ccc(NC(=O)CSC(C)C(=O)OCc2cc(=O)oc3cc(O)ccc23)cc1 (stereo unspecified)	66.6	–	–	–	–	–
CCOc1ccc(/C=N/NC(=O)C(C)N(c2ccc(OC)cc2)S(C)(=O)=O)cc1OCC (stereo unspecified)	–	–	–	–	55	–
